From publication PMC7826789 (International Journal of Molecular Sciences, 2021)

test system: BRAF

Compound | Kinases covered
COC(=O)c1c(-c2ccccc2)c2cc(OC)ccc2c(=O)n1Cc1ccccc1 [TPKI-97] | BRAF
CCCS(=O)(=O)Nc1ccc(F)c(-n2cc(-c3cncc(OC)c3)nn2)c1F [BI00865461] | BRAF
O=C(Nc1cccc(-c2nn3ncccc3c2-c2ccnc(Nc3cccnc3)n2)c1)c1c(F)cccc1F [GSK312879] | BRAF
CN(C)CCOc1ccc(-c2nc(-c3ccc4c(c3)CC/C4=N\O)c(-c3ccncc3)[nH]2)cc1 [SB-590885] | BRAF
CN(C)CCN(C)C(=O)c1cc(-c2ccncc2)c(-c2ccc(Cl)c(O)c2)o1 [SB-710397] | BRAF

test system: CDK2

Compound | Kinases covered
NS(=O)(=O)c1ccc(Nc2ncc(-c3ccccc3)o2)cc1 [GW572399X] | CDK2
CC(C)COC(=O)c1ccc2c(c1)/C(=C/Nc1ccc(S(N)(=O)=O)cc1)C(=O)N2 [GW416981X] | CDK2
NS(=O)(=O)c1ccc(N/N=C2\C(=O)Nc3ccc(C(=O)NCc4ccncc4)cc32)cc1 [GW300657X] | CDK2
O=C(Nc1n[nH]c2nc(-c3ccc(O)cc3)c(Br)cc12)C1CC1 [SB-725317] | CDK2
NS(=O)(=O)c1ccc(N/N=C2\C(=O)Nc3ccc(-c4cnco4)cc32)cc1 [GW276655] | CDK2
NS(=O)(=O)c1ccc(N/N=C2\C(=O)Nc3ccc(Cl)cc32)cc1 [GW280670X] | CDK2
